Tests used:
Assay type in all cases: functional
Plasmodium falciparum [1] = assay: GSK_TCMDC: Inhibition of Plasmodium falciparum 3D7 in whole red blood cells, using parasite LDH activity as an index of growth. Test compounds present at 2uM
Plasmodium falciparum [2] = assay: GSK_TCMDC: Inhibition of Plasmodium falciparum Dd2 in whole red blood cells, using parasite LDH activity as an index of growth. Test compounds present at 2uM
HepG2 = assay: GSK_TCMDC: Percent inhibition of human HepG2 cell line. Test compounds present at 10uM.

SMILES | Inhibition (Plasmodium falciparum [1]) | Inhibition (Plasmodium falciparum [2]) | Inhibition (HepG2)
COc1cccc(CCNC(C)Cc2ccc(OCCCCOc3ccccc3)cc2)c1 (stereo not given) | 97% | 90% | 100%
COc1ccc(CN2CCN(CCOC(c3ccc(F)cc3)c3ccc(F)cc3)CC2)c(O)c1 | 97% | 97% | 6%
CCCc1c(C(=O)NC2CCC(CN3CCC(c4c[nH]c5ccccc45)CC3)CC2)cnn1-c1ccc(Cl)cc1 (stereo not given) | 90% | 37% | 53%
CC[C@H]1CN2CC[C@H]1C[C@H]2[C@H](O)c1ccnc2ccc(O)cc12.Cl | 99% | 2% | 11%
O=C(NC1CCC(CN2CCC(c3c[nH]c4ccccc34)CC2)CC1)c1cc(-c2ccccc2)c(C(F)(F)F)s1 (stereo not given) | 100% | 100% | 55%
CC(Cc1ccc(S(=O)(=O)N(C(C)C)C(C)C)cc1)NCC(O)c1cccc(C(F)(F)F)c1.Cl (stereo not given) | 96% | 93% | 21%
C=C[C@H]1CN2CC[C@H]1C[C@H]2[C@H](OS(=O)(=O)O)c1ccnc2ccccc12 | 99% | 15% | 8%
CC[C@H]1CN2CC[C@H]1C[C@H]2[C@H](O)c1cc(N2CCCC(CO)C2)nc2ccc(OC)cc12 (stereo not given in full) | 100% | 99% | 11%
CC(C)N(C)C(=O)n1cnc(S(=O)(=O)C2CC3CCC2C3)n1.Cl (stereo not given) | 97% | 96% | 26%
Cc1ccc(C)c(N2CCN(Cc3ccccc3O)CC2)c1 | 100% | 90% | 11%
